High-throughput results: PubChem, National Center for Advancing Translational Sciences (NCATS)
This is a sample that favours compounds with a hit; in the whole collection about 7.4% have one here.
SNCA viab count = counter-screen for SNCA expression inhibitors: cell viability; Potency, µM (series often up to 57.1 µM), for inactives: top-dose activity change, negative = cytotoxicity, actives largely listed as cytotoxic; AID 1671193; 0.12% of 150,000 active; HEK-293-SNCA-luc viability, GF-AFC fluorescence, 24 h;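 further: 0% = DMSO-treated cells and -100% = medium-only wells without cells; nearly all actives have a fitted effect of over 30% in size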
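HEK-293-SNCA-luc cells (1500/well) plated 24 h, then exposed 24 h to a dilution series; GF-AFC added 30 min at 37C, fluorescence 405/540 nm; normalised to medium-only and DMSO wells, Hill fit.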
hNpr1 antagonist = blocks ANP-stimulated signaling of human Npr1 receptor; Potency, µM (top dose mostly 46.3 µM), inactives show at the top dose activity change, negative = inhibition, most hits filed as inhibitors; 1.6% of 76,000 active; HEK293 hNpr1 GloSensor cGMP, ANP-stimulated luminescence; P16066; calls by dose curve; further: on the % scale 0 is the no-effect control and ±100 the full control effect; nearly all actives have a fitted effect of over 60% in size
Target sequence (P16066 whole entry, looked up): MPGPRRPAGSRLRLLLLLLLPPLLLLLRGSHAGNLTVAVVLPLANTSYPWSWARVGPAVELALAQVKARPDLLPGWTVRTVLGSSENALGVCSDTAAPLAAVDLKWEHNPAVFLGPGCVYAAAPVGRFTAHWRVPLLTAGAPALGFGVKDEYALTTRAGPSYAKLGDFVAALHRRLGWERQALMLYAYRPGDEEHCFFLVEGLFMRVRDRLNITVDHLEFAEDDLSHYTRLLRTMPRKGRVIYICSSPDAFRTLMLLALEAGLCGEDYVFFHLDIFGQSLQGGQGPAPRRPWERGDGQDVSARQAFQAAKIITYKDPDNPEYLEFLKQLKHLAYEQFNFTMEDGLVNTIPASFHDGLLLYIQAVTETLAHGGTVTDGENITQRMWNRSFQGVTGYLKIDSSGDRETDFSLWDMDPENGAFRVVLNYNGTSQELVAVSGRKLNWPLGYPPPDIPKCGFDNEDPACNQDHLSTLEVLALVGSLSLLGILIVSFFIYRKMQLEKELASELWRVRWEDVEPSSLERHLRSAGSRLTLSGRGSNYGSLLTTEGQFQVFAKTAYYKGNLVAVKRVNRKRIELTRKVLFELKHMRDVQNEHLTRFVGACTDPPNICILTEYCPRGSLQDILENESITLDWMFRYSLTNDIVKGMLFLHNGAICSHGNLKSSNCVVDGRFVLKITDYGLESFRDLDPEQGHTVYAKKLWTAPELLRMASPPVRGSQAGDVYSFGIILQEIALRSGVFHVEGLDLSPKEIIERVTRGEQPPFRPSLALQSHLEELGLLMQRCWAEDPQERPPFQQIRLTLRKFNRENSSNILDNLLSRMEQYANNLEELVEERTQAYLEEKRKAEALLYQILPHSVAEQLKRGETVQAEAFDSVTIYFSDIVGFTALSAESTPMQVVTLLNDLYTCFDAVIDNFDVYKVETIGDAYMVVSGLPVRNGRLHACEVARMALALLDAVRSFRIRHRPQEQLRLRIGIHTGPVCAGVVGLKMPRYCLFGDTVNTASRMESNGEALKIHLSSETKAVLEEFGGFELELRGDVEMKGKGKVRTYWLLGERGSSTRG
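Compound pre-incubated 30 min at room temperature on GloSensor-loaded HEK293 cells stably carrying hNpr1 and the pGS-40F cGMP biosensor. Stimulation uses hNppA at 0.1 nM final; luminescence is taken at baseline and 20 min post-agonist.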
FLuc inh = inhibitors of firefly (Photinus pyralis) luciferase; P08659; purified P. pyralis luciferase, luminescence, biochemical; Potency, µM (top dose mostly 115 µM), most hits filed as inhibitors; 2.5% of 76,000 active; further: on the % scale 0 is the no-effect control and ±100 the full control effect; nearly all actives have a fitted effect of over 65% in size
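Purified 10nM P. pyralis luciferase with 10uM D-luciferin and 10uM ATP in 50mM Tris acetate pH 7.5, 10mM Mg acetate, 0.01% Tween-20, 0.05% BSA. qHTS titration; luminescence read by CCD imager.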
NIH3T3 tox = kills NIH 3T3 cells | NIH 3T3 viability, CellTiter-Glo ATP luminescence, 48-72 h | AID 1345082 | Potency, µM (doses to about 96.7 µM), for the others: at the highest dose activity change, negative = cytotoxicity, hits mostly inhibitors | 4.3% of 94,000 active; further: on the % scale 0 is the no-effect control and ±100 the full control effect; nearly all actives have a fitted effect of over 55% in size
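Viability of NIH 3T3 cells after 48 or 72 hr compound treatment at 37 °C was assessed by CellTiter-Glo, with luminescence imaged following a 10 min room-temperature step.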
SNCA expr inh = SNCA gene expression inhibition | HEK-293 SNCA-luciferase knock-in, luminescence, 24 h | Potency, µM (titrated, usually from 57.2 µM), inactives show at the highest dose activity change, negative = inhibition, most hits filed as inhibitors | 0.17% of 140,000 active | AID 1671194;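 further: plate controls were DMSO cells for no effect and cell-free wells for full effect; nearly all actives have a fitted effect of over 45% in size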
HEK cytotox = kills HEK 293 cells | 6.6% of 94,000 active | AID 1345083 | Potency, µM (highest dose often 115 µM), for inactives: at the highest dose activity change, negative = cytotoxicity, usual class: inhibitors | HEK 293 viability, ATP luminescence (CellTiter-Glo), 48-72 h; further: on the % scale 0 is the no-effect control and ±100 the full control effect; nearly all actives have a fitted effect of over 60% in size
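ATP-coupled CellTiter-Glo luminescence served as viability read-out, recorded 10 min after reagent addition at room temperature. HEK 293 cells, 250 cells/well, had been incubated with pintool-transferred compound for 48 or 72 hr at 37 degree Celsius.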
Npr1 antag conf = hNpr1 antagonism, confirmation assay. shares compounds with hNpr1 antagonist. HEK293 hNpr1 cGMP GloSensor luminescence, ANP-stimulated. Potency, µM (series often up to 57.6 µM), for inactives: top-dose activity change, negative = inhibition, hits mostly inhibitors. 76% of 1,400 active; calls by dose curve; further: nearly all actives have a fitted effect of over 70% in size
NPR2 antag = antagonizes human Npr2, subtype selectivity check. Potency, µM (titrated, usually from 57.6 µM), for the others: at the highest dose activity change, negative = inhibition, actives largely listed as inhibitors. AID 1347046. HEK293 hNpr2 GloSensor cGMP luminescence, CNP-stimulated. shares compounds with hNpr1 antagonist. 67% of 1,400 active; calls by dose curve; further: nearly all actives have a fitted effect of over 70% in size
FLuc counter = counter-screen for Npr1 antagonists: firefly luciferase inhibitors. shares compounds with hNpr1 antagonist. purified FLuc enzyme, luminescence, Km substrate. Potency, µM (titrated, usually from 57.6 µM), for inactives: top-dose activity change, negative = inhibition, most hits filed as inhibitors. 0.7% of 1,400 active; further: series mostly up to about 58 µM; 0% is about no effect
GloSensor cGMP = reduces cGMP signal in GloSensor control cells; shares compounds with hNpr1 antagonist; AID 1347051; 69% of 1,400 active; HEK293 GloSensor cGMP, SNP-stimulated, luminescence; Potency, µM (titrated, usually from 57.6 µM), without a hit: at the top dose activity change, negative = inhibition, actives largely listed as inhibitors; calls by dose curve; further: on the % scale 0 is the no-effect control and ±100 the full control effect; nearly all actives have a fitted effect of over 70% in size
* = called active by the depositor; i = inactive; ? = inconclusive; / = no result given; [ ] = another dose, or the depositor's remark. Unless noted, the call rests on the fitted dose curve; in most records, active means well fitted curve in the direction sought with a large enough effect; inconclusive means small, poorly fitted or top-dose-only effect, or another doubt; inactive means no such curve, though single readings can be large; an effect the other way counts as inactive or inconclusive. Potency means the concentration at half of the fitted maximal effect.

SMILES	SNCA viab count	hNpr1 antagonist	FLuc inh	NIH3T3 tox	SNCA expr inh	HEK cytotox	Npr1 antag conf	NPR2 antag	FLuc counter	GloSensor cGMP
CCOCC(=O)N1CCC(Nc2cccn3ncnc23)CC1	5%	-3%	i	-9%	-2%	3%	/	/	/	/
CCc1ccc(C(=O)N2CCN(C(=O)c3nnn4c3COC(c3ccc(C)cc3)C4)CC2)cc1 (stereo not given)	6%	?	i	-17%	-6%	?	19µM*	19µM*	-1%	19µM*
O=C(c1cc(Cl)ccc1F)N1CCC(Cc2nc(-c3ccc(F)cc3)no2)CC1	-3%	3.2µM*	i	?	-8%	?	4.3µM*	5.4µM*	4%	4.3µM*
O=C(c1cccc2[nH]ccc12)N1CCCN(c2cc(-c3ccc(Cl)cc3)[nH]n2)CC1	-22%	10µM*	i	?	6%	?	15µM*	19µM*	?	14µM*
COc1cc(NC(=O)Cn2c(N(C)Cc3ccccc3)nc(C)cc2=O)cc(OC)c1	?	7.9µM*	i	?	?	16µM*	11µM*	12µM*	0%	6.9µM*
Cc1cccc(-c2cccc(CN3CCC(N[S+](C)(=O)[O-])CC3)c2)c1	7%	/	/	?	-8%	?	/	/	/	/
Cc1ccc(-c2ccccc2CN2CCN(C(=O)C3CC3)CC2)cc1Cl	3%[12.5 µM]	/	/	?	-11%	?	/	/	/	/
CCN(CC)C(=O)[C@@H]1CCC[C@@H](NC2CCN(C)CC2)CN(C)C(=O)C1	1%[87.6 µM]	-3%[70.6 µM]	i	0%[174 µM]	-17%[87.6 µM]	1%[172 µM]	/	/	/	/
O=C(NC1CCCC1)N1CCC(Cc2nncn2CC2CC2)CC1	-8%	4%	i	i	2%	i	/	/	/	/
Cc1nn(Cc2ccccc2)c(C)c1[C@@H]1C=C[C@@H](NC(=O)c2ccc3c(c2)OCO3)C1	-22%[87.6 µM]	32µM*	i	?	-2%[87.6 µM]	28µM*	35µM*	35µM*	-13%[86.2 µM]	35µM*
Cn1ncc2c(C(=O)NCc3ccc(C(F)(F)F)cc3)cc(-c3ccc(C(F)(F)F)cc3)nc21	/	/	/	-23%	/	i	/	/	/	/
O=C(N[C@@H]1CN(Cc2ccc(Cl)c(F)c2)C[C@H]1CO)C1CCC1	1%	3%	i	-13%	33%	?	/	/	/	/
COc1ccc(C)cc1NC(=O)Cn1c(N(C)Cc2ccccc2)nc(C)cc1=O	8%	13µM*	i	-32%	-13%	?	24µM*	24µM*	0%	31µM*
O=C1NC(C(=O)N2CCN(Cc3ccccc3)CC2)CN1Cc1ccccc1 (stereo not given)	8%	15%	i	3%	-1%	i	/	/	/	/
c1ccc(Oc2ccccc2-c2cc3c(cn2)CN(Cc2ccncc2)CCN3)cc1	-11%[87.6 µM]	-27%[70.6 µM]	i	?	-20%[87.6 µM]	?	/	/	/	/
